Data as given in PubChem BioAssay (NCI).
This is part of a sample that, as a whole, favours compounds with a hit. Of some 83,000 tested, about 20% had one in any assay.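 Compound tested at a single concentration for 48 hours in 96-well plates; a percent growth value below 10 was scored as active.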 Unmarked numbers belong to inactive results. Calls of active or inactive are those of the source.

Columns and labels:
Test in all cases: NCI-60 one-dose screen, 48 h (100 = growth as untreated, 0 = no growth, -100 = all killed)
[1] = test system: NCI-H23 lung; conditions: 10 µM unless noted
[2] = test system: NCI-H226 lung; conditions: 10 µM unless noted
[3] = test system: NCI-H322M lung; conditions: 10 µM unless noted
[4] = test system: HOP-62 NSCLC; conditions: 10 µM unless noted
[5] = test system: NCI-H460 lung; conditions: 10 µM unless noted
[6] = test system: HOP-92 NSCLC; conditions: 10 µM
[7] = test system: NCI-H522 lung; conditions: 10 µM unless noted
[8] = test system: A549/ATCC NSCLC; conditions: 10 µM unless noted
[9] = test system: 786-0 renal; conditions: 10 µM unless noted
[10] = test system: COLO 205 colon; conditions: 10 µM unless noted
[11] = test system: DU-145 prostate; conditions: 10 µM unless noted
[12] = test system: K-562 leukemia; conditions: 10 µM unless noted
[13] = test system: MALME-3M melanoma; conditions: 10 µM unless noted
[14] = test system: MDA-MB-231 breast; conditions: 10 µM unless noted
[15] = test system: RXF 393 renal; conditions: 10 µM unless noted
[16] = test system: SF-268 CNS; conditions: 10 µM unless noted
[17] = test system: SF-295 CNS; conditions: 10 µM unless noted
[18] = test system: SF-539 CNS; conditions: 10 µM unless noted
[19] = test system: UACC-257 melanoma; conditions: 10 µM unless noted

| Structure (SMILES) | growth [1] | growth [2] | growth [3] | growth [4] | growth [5] | growth [6] | growth [7] | growth [8] | growth [9] | growth [10] | growth [11] | growth [12] | growth [13] | growth [14] | growth [15] | growth [16] | growth [17] | growth [18] | growth [19] |
| --- | --- | --- | --- | --- | --- | --- | --- | --- | --- | --- | --- | --- | --- | --- | --- | --- | --- | --- | --- |
| CS(=O)(=O)c1ccc(-c2nn(-c3ccccc3)cc2/C=N/NC(=O)c2nc(N)n[nH]2)cc1 | 96.3% | 101% | 104% | 103% | 83% | 103% | 94.2% | 97.3% | 96.8% | 96.3% | 90% | 59.4% | 90% | 98.4% | 117% | 103% | 103% | 99.3% | 98.3% |
| CCCCNNC(=O)c1ccc(-c2cccc(F)c2F)cc1 | 38.1% | 39.5% | 42.4% | 28.5% | 30% | -3.72% (active) | 4.69% (active) | 34.2% | 50.8% | 4.96% (active) | 28.9% | 21.8% | 9.92% (active) | 51.3% | -34% (active) | 55.6% | 28.2% | 40.8% | 23.5% |
| C=C1CC[C@@H]2[C@](C)(CO)[C@H](O)CC[C@@]2(C)[C@@H]1C/C(O)=C1\CCOC1=O | 104% | 108% | 103% | 102% | 103% | 101% | 82.5% | 96% | 111% | 130% | 102% | 73.1% | 105% | 110% | 123% | 98.8% | 103% | 108% | 93.1% |
| O=C1[C@H]2Cc3c([nH]c4ccccc34)[C@@H](c3ccc(Cl)cc3)N2C(=O)CN1C1CCN(Cc2ccccc2)CC1 | 73.8% | 49% | 57.1% | 74.8% | 29.8% | 42.5% | 81.1% | 43.8% | 64.3% | 50.6% | 55.2% | 9.91% (active) | 72.9% | 55.2% | 41% | 50% | 64.9% | 63.7% | 68% |
| COc1ccccc1N1CCN(C2=CC(=O)C(C)=C(C)C2=O)CC1 | 99.5% | 96.9% | 112% | 103% | 102% | 117% | 88.1% | 102% | 108% | 112% | 105% | 96.9% | 104% | 102% | 97.7% | 101% | 103% | 100% | 96.4% |
| Nc1ccccc1NC(=O)c1ccc(NC(=O)C/C=C/c2cccnc2)cc1 | 41.6% | 46.6% | 47.6% | 36.5% | 46.8% | 11.3% | 7.23% (active) | 47.2% | 53.3% | 10.3% | 14.1% | 17.1% | 18.1% | 50.5% | -13.9% (active) | 35.3% | 34.9% | 7.57% (active) | 26.6% |
| COc1ccc(S(=O)(=O)NCCCNc2nccc(-c3[nH]c(-c4ccccc4)nc3-c3ccc(Cl)c(O)c3)n2)cc1 | 83.4% | 103% | 96.5% | 91.7% | 85.6% | 114% | 69.1% | 102% | 125% | 86.3% | 89.3% | 55.2% | -7% (active) | 61.4% | 140% | 92% | 96.4% | 101% | 23.6% |
| CC(=O)c1nnn(-c2c(C(=O)n3nc(C)cc3C)sc(=S)n2-c2ccccc2)c1C | 106% | 95.7% | 107% | 107% | 113% | 113% | 99.8% | 103% | 111% | 108% | 109% | 102% | 67.7% | 89.2% | 103% | 106% | 109% | 96.6% | 101% |
| O=C1CC(=O)N2CSCN(C(c3ccccc3)c3nc4ncncc4[nH]3)C2=N1 (centres undefined) | 99.7% | 107% | 106% | 96.8% | 112% | 112% | 93.9% | 105% | 104% | 114% | 110% | 102% | 80.5% | 101% | 105% | 103% | 99.1% | 99.1% | 108% |
| C#Cc1nc(C(=O)NCCC(=O)Nc2ccc(NC(=O)c3ccc(/C=C/C(=O)c4nccn4C)cc3)cc2)cs1 | 33.1% | 74.9% | 62.2% | 24.1% | 33.9% | 120% | 14.9% | 55.8% | -59.8% (active) | 56.1% | 21.1% | 8.97% (active) | 6.41% (active) | 5.11% (active) | 45.8% | 33.4% | 55.6% | -89.4% (active) | 78.5% |
| Brc1ccccc1/C=N/Nc1nc(N/N=C/c2ccccc2Br)nc(N2CCOCC2)n1 | 105% | 95.1% | 96.8% | 108% | 103% | 112% | 86.6% | 97.1% | 61.3% | 86.1% | 98.3% | 94.1% | 143% | 103% | 69.6% | 102% | 85.5% | 105% | 104% |
| COc1cc(OC)c(/C=C/S(=O)(=O)Cc2ccc(OC)c(NC(=O)CCC(=O)NO)c2)c(OC)c1 | 16.6% | 27.2% | 47.8% | 25.3% | 6.85% (active) | 63.5% | -6.54% (active) | 24.6% | 28.5% | -53.6% (active) | 14.4% | 12.6% | 64.1% | 26% | 6.03% (active) | 30.4% | 8.21% (active) | -4.79% (active) | 59.5% |
| COc1cc(-c2nc(SCCC(C)C)nc(NNC(=O)c3ccncc3)c2C#N)cc(OC)c1OC | 91.2% | 93% | 64.6% | 63.9% | 105% | 32.9% | 27.9% | 76.5% | 32.3% | 65.9% | 79.1% | 74.6% | 105% | 27.9% | -16.7% (active) | 56% | 65.7% | 71.6% | 94.2% |
| NS(=O)(=O)c1ccc(Nc2nc(N/N=C/c3c[nH]c4ccccc34)nc(Nc3ccccc3)n2)cc1 | 47.1% | 42% | 54.4% | 63.8% | 41.2% | 61.4% | 31.6% | 78.3% | 41.8% | 40.9% | 43.4% | 23% | 46.1% | 48.8% | -25.2% (active) | 59.2% | 31.5% | 47.6% | 63.1% |
| CN1CCN(c2ccc(/C=N/n3cnc4oc(-c5ccccc5)cc4c3=N)cc2)CC1 | 93.6% | 87.5% | 91.1% | 84.2% | 99.6% | 61.4% | 84.4% | 75.1% | 52.8% | 63.5% | 100% | 6.36% (active) | 113% | 65.3% | -5.53% (active) | 92.5% | 99.6% | 84.9% | 96.7% |
| Cc1ccc(-c2cc3nc(C(Cl)Cl)nc(-c4cccs4)n3n2)cc1 | 83.9% | 87.3% | 38.6% | 54.1% | 3.91% (active) | 80% | 97.9% | 67.9% | 100% | 43.7% | 3.22% (active) | 93.2% | 71.7% | 41.6% | 40.5% | 82.2% | 32.8% | 68.5% | 106% |
